Most compounds without a hit are left out; they make up all but 2.7% or so of the library.
Tau fluor cs: counter-screen for tau fibril formation inhibitors; tau K18 P301L Alexa594 fluorescence, heparin fibrillization; hit rate 0.93% among 280,000; Potency, µM (highest dose often 57.7 µM), for inactives: at the top dose activity change, negative = decrease; further: potency means the concentration at half of the fitted maximal effect; nearly all actives have a fitted effect of over 55% in size
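Human K18 P301L tau (15 uM unlabeled plus 0.24 uM Alexa 594-labeled, final) in 100 mM sodium acetate pH 7 was mixed with compound and 20 uM heparin and incubated 6 hr at 37 C.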
Tau FP inhib: blocks human tau fibril formation measured by polarization; hit rate 0.39% among 280,000; K18 P301L tau heparin fibrillization, Alexa594 FP, 6 h; Potency, µM (doses to about 57.7 µM), inactives show at the top dose activity, negative = inhibition, usual class: inhibitors; P10636; AID 1468; further: potency means the concentration at half of the fitted maximal effect; nearly all actives have a fitted effect of over 55% in size
Target sequence (P10636 561-689 P618L limits assumed): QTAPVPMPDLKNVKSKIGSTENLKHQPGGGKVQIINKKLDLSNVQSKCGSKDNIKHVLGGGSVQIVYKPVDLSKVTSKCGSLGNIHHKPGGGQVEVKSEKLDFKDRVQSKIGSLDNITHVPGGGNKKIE
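K18 P301L tau (15 uM unlabeled/0.24 uM Alexa 594-labeled, final) + compound + heparin 20 uM final; 100 mM NaOAc pH 7; 6 hr 37 C; ThT 30 uM final added, 1 hr RT; FP ex 555/em 632 nm.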
Tau fibril ThT: tau fibrillization inhibition (ThT binding). P10636. recombinant tau K18 P301L (four-repeat tau fragment), heparin-induced fibrillization, ThT fluorescence. Potency, µM (titrated, usually from 57.4 µM), without a hit: at the highest dose activity, negative = inhibition, most hits filed as inhibitors. hit rate 2.1% among 270,000; further: potency means the concentration at half of the fitted maximal effect; nearly all actives have a fitted effect of over 55% in size
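Recombinant human tau K18 fragment […] carrying P301L, 15 uM unlabeled plus 0.24 uM Alexa 594-labeled, was fibrillized with 20 uM heparin in 100 mM sodium acetate pH 7 for 6 hr at 37 C; 30 uM ThT fluorescence read after 1 hr.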
Coupling enz: counter-screen for Giardia aldolase inhibitors: coupling enzyme system; activity change, negative = inhibition, % at 58.2 µM, hits read low; coupling enzyme system counterscreen, AmpLite Red fluorescence; AID 2472; hit rate 0.67% among 290,000; in the data active means activity change below about -30%
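First, compound is pin-transferred into glyceraldehyde-3-phosphate coupling-enzyme reagent at 57.5 uM final and held 10 min at RT. Next, substrate, coupling system and AmpLite Red are added. After 20 min RT, fluorescence (525/598 nm) is read.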
Numbers without * were called inactive; ? = inconclusive; / = not tested or not shown; ! = not confirmed by another sample; [ ] = dose if it differs, or a comment. Unless noted, the call rests on the fitted dose curve; in most records, active means well fitted curve in the direction sought with a large enough effect; inconclusive means small, poorly fitted or top-dose-only effect, or another doubt; inactive means no such curve, though single readings can be large; an effect the other way counts as inactive or inconclusive. On the % scale 0 is the no-effect control and ±100 the full control effect.

SMILES | Tau fluor cs | Tau FP inhib | Tau fibril ThT | Coupling enz
COc1cccc(-c2nc(NCCNC(C)=O)c3ccccc3n2)c1 | / | / | / | -0.9
O=[N+]([O-])c1c(NCc2ccco2)ccc2nonc12 | -0.4% | 12.7% | -13.2% | -1.2
Cc1ccc2cc3c(N)c(C(=O)N4CCOCC4)sc3nc2c1 | -14.0% | 3.9% | ? | -3.2
Cc1[nH][nH]c(=O)c1C(c1ccc(-c2ccc(Cl)c(C(=O)O)c2)o1)c1c(C)[nH][nH]c1=O | -15.6% | ? | 10µM* | -48.4*
N#Cc1ccccc1NCc1ccccc1 | -4.1% | 0.3% | -8.6% | 3.5
Cn1cc([N+](=O)[O-])c(C(=O)Nc2ccc3nc(-c4ccccc4)[nH]c3c2)n1 | ? | -4.0% | 15.8µM* | -10.2
CC(=O)c1ccc(NC(=O)CN2CCN(CC(=O)Nc3ccc(C(C)=O)cc3)CC2)cc1 | / | / | / | -0.5
Cn1c(C(C#N)C(=O)c2sc3ccccc3c2Cl)nc2ccccc21 (stereo not drawn) | -1.1% | ? | -8.1% | -5.9
CCN(CC)S(=O)(=O)c1ccc2c(c1)N(CC(=O)N1CCN(c3ccc(Cl)cc3)CC1)C(=O)CO2 | -8.9% | -1.9% | -6.6% | /
CC(=O)n1cc(N(C(=O)CCl)c2ccccc2)c2ccccc21 | -4.9% | 2.0% | ? | 2.1
Cc1cccc(NC(=O)C2CCN(S(=O)(=O)c3ccc(F)cc3)CC2)c1C | -14.2% | 0.2% | -14.3% | /
COC(=O)c1c(C)c2c(C)cc3ccccn3c-2c1C(=O)OC | ? | 17.0% | 12.6µM* | -5.9
Cc1cccc(NC(=O)c2ccc3c(O)c(S(=O)(=O)c4ccccc4)c(=O)[nH]c3c2)c1C | -1.4% | 0.0% | -5.0% | /
O=C(Nc1cccc(Cl)c1Cl)c1ccc2c(c1)N(Cc1cccc(Cl)c1)C(=O)c1ccccc1S2=O (stereo not drawn) | -6.0% | ? | 0.4% | /
COc1ccc(C2C(C#N)=C(N)Oc3c2sc2nc(C)cc(C)c32)cc1 (stereo not drawn) | ? | ? | 25.1µM* | -1.0
C=CCOC(=O)N[C@@H](Cc1ccccc1)/C(C(=O)OC)=C(\C)NCc1ccccc1 | -3.2% | -3.2% | 1.0% | 3.2
CC(=O)c1cccc(Nc2nc(-c3cccc([N+](=O)[O-])c3)cs2)c1 | 7.08µM*[quencher] | 3.9% | 3.98µM* | -2.0
CCCC(=O)N(c1ccc2oc(=O)sc2c1)S(=O)(=O)c1cccs1 | -23.0% | ? | 31.6µM* | 1.3
CCCCC(CC)Cn1c(Oc2ccccc2)nc2c1c(=O)n(C)c(=O)n2C (stereo not drawn) | -11.2% | 7.1% | ? | /
CCOc1ccc(N/C=C/C(=O)c2ccc(C)cc2)c([N+](=O)[O-])c1 | -20.7% | -3.4% | 1.12µM* | 2.8
O=C1C=CC2=C3c4cc(O)c(O)cc4CC3(O)COC2=C1O (stereo not drawn) | 3.98µM*[quencher] | 7.94µM* | 3.16µM* | -37.7*!
COC(=O)[C@H](Cc1ccccc1)NC(=O)O[C@@H]1C(=O)c2cc(OC)ccc2O[C@H]1c1cccc(OC)c1 | -14.4% | -3.0% | -9.9% | 3.3
C=C(C)Cn1c(SCC(=O)c2ccc(Br)cc2)nc2sc3c(c2c1=O)CCCC3 | -6.8% | -2.2% | -0.3% | /
COc1ccccc1CNC(=O)CSc1ccc(C)cc1 | -6.2% | 8.6% | 5.6% | -30.2*
Cc1ccc(-c2csc(N/N=C/c3ccco3)n2)cc1 | ? | 2.1% | 14.1µM* | -2.6
SMILES | Tau fluor cs | Tau FP inhib | Tau fibril ThT | Coupling enz
NC(=O)CC(NC(=O)c1ccccc1)c1ccc(NCCc2ccc(Cl)cc2)c([N+](=O)[O-])c1 (stereo not drawn) | ? | -11.6% | 12.6µM* | -1.9
Cc1ccc(C)c(CN2C(=O)COc3ccc(C(=O)c4ccccc4C(=O)O)cc32)c1 | -4.2% | 1.3% | 4.7% | -34.7*
COc1ccc(C2N3CC4(C)CN2CC(c2ccccc2)(C3)C4=O)cc1 (stereo not drawn) | -7.5% | ? | -2.0% | /
COc1ccc(-c2cn[nH]c2-c2ccc(OCc3ccccc3)cc2O)cc1OC | 3.16µM*[quencher] | ? | -3.0% | 2.6
Cc1ccc(CN2C(=O)c3ccccc3Sc3ccc(C(=O)NCc4ccco4)cc32)cc1 | -16.8% | -11.1% | -6.0% | /
CCC(=O)N1CCc2cc(Br)cc(S(=O)(=O)N3CCN(c4ccc(C)cc4)C(C)C3)c21 (stereo not drawn) | -21.7% | 0.2% | -12.5% | /
COc1ccc(C2=CSC(/N=C/c3ccc(F)cc3)=NN2)cc1 | ? | -3.7% | 14.1µM* | 0.0
O=c1cc(-c2ccc([N+](=O)[O-])cc2)nc2cc(-c3ccc(Cl)cc3)[nH]n12 | ? | -0.7% | 2.24µM* | 0.8
O=C1C2=C(c3ccccc31)[N+](=O)C1CCCCC1N2[O-] (stereo not drawn) | -25.7% | ? | 15.8µM* | -38.1*
OCC1O[C@H](O[C@H]2C(O)C(O)C(O)O[C@@H]2CO)C(O)C(O)C1O (stereo partly drawn) | -4.3% | -3.9% | -1.1% | -0.4
COc1ccc(/C=C/c2nc(C#N)c(NCCc3ccc(OC)c(OC)c3)o2)cc1OC | ? | 1.5% | ? | /
Cc1cc(=O)c2c(O)c3c(O)cc(O)c4c5c(O)cc(O)c6c(O)c7c(=O)cc(C)c8c1c2c(c34)c(c65)c78 | 4.47µM*[quencher] | ? | 14.1µM* | -9.7
CC(=O)Oc1ccc(C(=O)[C@H]2[C@H]3C(=O)N(c4ccccc4)C(=O)[C@H]3[C@@H]3C=CC=NN32)cc1 | -10.9% | -2.5% | -3.1% | -41.4*
CCC(=O)C1=C(c2ccc(F)cc2)N(C(=O)CC)n2cnnc2S1 | -27.9% | ? | 10µM* | /
Cc1ccc(NC(=O)c2sc3nc4c(cc3c2N)CN(Cc2ccccc2)CC4)cc1 | -15.6% | 6.1% | ? | /
CCSc1ncc(/C=N/Nc2ccc(Cl)cc2)n1C | 6.31µM*[quencher] | -14.6% | 7.94µM* | -21.7
CC(Cc1ccc(O)c(O)c1)C(C)Cc1ccc(O)c(O)c1 (stereo not drawn) | 15.8µM*[quencher] | -2.4% | ? | -14.1
COc1cccc(CNS(=O)(=O)c2cc3[nH]c(=O)c(=O)[nH]c3cc2C)c1 | -10.1% | -3.6% | -13.9% | /
Cn1cccc1-c1nc2ccc(NC(=O)c3ccc([N+](=O)[O-])cc3)cc2[nH]1 | ? | 0.0% | 1.26µM* | -4.2
O=C(Cn1ncc2c3ccccc3n(Cc3cccc(Cl)c3)c2c1=O)N1CCCCC1 | -17.1% | -3.7% | ? | /
CCOC(=O)c1[nH]c(C)c(CCC(=O)N2CCN(c3ccc(Cl)cc3)CC2)c1C | -9.3% | -2.8% | -2.7% | /
COc1ccc2c(c1)c(CC(=O)Nc1cc(C)cc(C)c1)c(C)n2C(=O)c1ccc(Cl)cc1 | -14.0% | ? | -5.3% | /
[N-]=C=C1C(=O)NC(=O)C([n+]2ccc(-c3ccncc3)cc2)C1c1ccccc1C(F)(F)F (stereo not drawn) | 4.5%[0.0958 µM] | 4.8%[0.0958 µM] | / | -64.7*
CCOC(=O)c1c(-c2ccc(C)cc2)csc1NC(=O)c1cc(=O)c2cc(C)ccc2o1 | -24.1% | ? | 25.1µM* | /
Cc1nn(-c2ccccc2)c(N2CCCC2)c1/C=C1\N=C(c2ccc(OC(C)C)cc2)OC1=O | -21.3% | 9.6% | 10µM* | 0.0
COC(=O)C1=C(C(=O)OC)[C@@H]2N(C)c3ccc(OC)cc3[C@@]23C[C@@H](C(=O)OC)N(S(=O)(=O)c2c(C)noc2C)C3=N1 | -14.9%[11.6 µM] | 6.0%[11.6 µM] | -7.5%[11.5 µM] | -1.1
CCOc1ccc(Nc2nc(N)c([N+](=O)[O-])c(NCc3ccccc3)n2)cc1 | 14.1µM*[quencher] | 14.4% | ? | 0.7
O=C(O)c1ccccc1Nc1ccc(CCc2ccc(Cl)c(Cl)c2)cc1 | / | / | / | 11.0
Cc1ccc(N2CC(NC(=O)c3ccc(S(=O)(=O)N4CCCC4)cc3)CC2=O)cc1 (stereo not drawn) | -6.7% | -9.1% | -7.6% | /
CCCC(=O)OCCNc1cc(Sc2nccn2C)c2nonc2c1[N+](=O)[O-] | ? | ? | 7.08µM* | -7.8

Screening results as filed in PubChem BioAssay.
